The panel holds about 79,000 compounds, 15% with a hit somewhere; the sample as a whole holds those more often. Active and inactive are the calls of the source. Rule as the data show it: active = growth inhibition above about 70%; inactive = the rest.
Legend:
[1] = NCI Yeast Anticancer Drug Screen. Data for the mec2-1 strain (AID 157); details: S. cerevisiae mec2-1 strain, active compounds read high
How it was run: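 Yeast mec2-1 mutant treated with compound. Readout: growth inhibition vs vehicle controls.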

[2] = NCI Yeast Anticancer Drug Screen. Data for the rad14 strain (AID 159);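 also: 0% = growth of vehicle-treated control cultures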; details: S. cerevisiae rad14 strain growth inhibition, active compounds read high
How it was run: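 DNA repair-defective yeast, compound-exposed; % growth inhibition derived by comparison with vehicle-treated controls.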

[3] = NCI Yeast Anticancer Drug Screen. Data for the sgs1 mgt1 strain (AID 161);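 also: 0% = growth of cultures given vehicle only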; details: S. cerevisiae sgs1 mgt1 strain, active compounds read high
How it was run: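 Inhibition of yeast growth, normalised to vehicle-treated controls, is reported for a strain bearing genetic alterations in DNA damage repair.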

[4] = NCI Yeast Anticancer Drug Screen. Data for the CLN2oe strain (AID 163);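 also: 0% = growth of vehicle-only control cultures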; details: S. cerevisiae CLN2oe strain, active compounds read high
How it was run: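 Read-out: yeast growth inhibition, expressed relative to vehicle-only controls. The strain bears an engineered cell-cycle alteration.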

[5] = NCI Yeast Anticancer Drug Screen. Data for the cln2 rad14 strain (AID 165);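 also: 0% = growth equal to vehicle treated cultures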; details: S. cerevisiae cln2 rad14 strain, active compounds read high
How it was run: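 cln2 rad14 yeast strain; compound exposure; growth inhibition read vs vehicle controls.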

[6] = NCI Yeast Anticancer Drug Screen. Data for the bub3 strain (AID 167); details: S. cerevisiae bub3 mutant strain, active compounds read high
How it was run: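 In this screen, a yeast mutant lacking normal mitotic checkpoint function is challenged with compound. Relative growth versus vehicle gives the inhibition value.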

[7] = NCI Yeast Anticancer Drug Screen. Data for the wt2 strain (AID 169);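 also: 0% = growth of vehicle-treated yeast cultures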; details: S. cerevisiae wt2 strain growth inhibition, active compounds read high
How it was run: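 Read-out: growth inhibition versus vehicle-treated control cultures after compound exposure of the yeast strain.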

[8] = NCI Yeast Anticancer Drug Screen. Data for the mlh1 strain (AID 171);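 also: 0% = growth of vehicle-treated control cultures of the same strain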; details: S. cerevisiae mlh1 strain growth inhibition, active compounds read high
How it was run: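 Read-out: growth inhibition versus vehicle controls. Strain: engineered yeast with a defined DNA repair or cell cycle defect, compound-treated.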

[9] = NCI Yeast Anticancer Drug Screen. Data for the sgs1 strain (AID 173);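 also: 0% = growth of vehicle-only control cultures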; details: S. cerevisiae sgs1 mutant, active compounds read high
How it was run: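 Read-out: yeast growth inhibition relative to vehicle controls, following compound exposure of a strain with a defined DNA repair/cell cycle alteration.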

[10] = NCI Yeast Anticancer Drug Screen. Data for the mlh1 rad18 strain (AID 175); details: S. cerevisiae mlh1 rad18 strain growth inhibition, active compounds read high
How it was run: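 Yeast w/ defined DNA-repair lesions; compound exposure; growth vs vehicle controls → % inhibition.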

[11] = NCI Yeast Anticancer Drug Screen. Data for the rad18 strain (AID 177); details: S. cerevisiae rad18 mutant growth inhibition, active compounds read high
How it was run: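 Readout: growth inhibition vs vehicle controls. Cells: genetically altered yeast strain, DNA repair defect.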

[12] = NCI Yeast Anticancer Drug Screen. Data for the rad52 strain (AID 147);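 also: 0% = growth of vehicle-treated control cultures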; details: S. cerevisiae rad52 mutant growth inhibition, active compounds read high
How it was run: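 Read-out: growth inhibition versus vehicle-treated controls. Cells were a DNA repair-deficient yeast strain treated with compounds.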

[13] = NCI Yeast Anticancer Drug Screen. Data for the wt1 strain (AID 149);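 also: 0% = growth of vehicle-treated wt1 cultures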; details: S. cerevisiae wt1 strain (SPY 50644) growth inhibition, active compounds read high
How it was run: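 wt1 strain grown with compound or vehicle; inhibition taken from the growth difference.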

[14] = NCI Yeast Anticancer Drug Screen. Data for the rad50EPP+ strain (AID 151);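 also: 0% = growth of vehicle-treated control cultures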; details: S. cerevisiae rad50 mutant strain, active compounds read high
How it was run: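 Growth inhibition read against vehicle controls in rad50EPP+ yeast, a strain altered in DNA damage repair, after compound exposure.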

[15] = NCI Yeast Anticancer Drug Screen. Data for the mgt1 strain (AID 153); details: S. cerevisiae mgt1 mutant growth inhibition, active compounds read high
How it was run: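 mgt1 yeast grown with test compound; read-out is growth inhibition versus vehicle-treated cultures.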

[16] = NCI Yeast Anticancer Drug Screen. Data for the rad50 strain (AID 155);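 also: 0% = growth of vehicle-only cultures of the same strain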; details: S. cerevisiae rad50 strain growth inhibition, active compounds read high
How it was run: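 DNA repair mutant yeast, compound exposure, growth read-out; inhibition is taken relative to vehicle.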

[17] = at 5.0 µM (retest, dose inferred, filed as 0.5)
[18] = at 50.0 µM (retest, dose inferred, filed as 5.0)

Measured: growth inhibition

CO[C@@]1([C@@H](Cl)c2ccccc2)C(=O)N(C)/C(=C\c2ccccc2)C(=O)N1C
inactive: [1]; [17] -2% | [1]; at 11.0 µM 0% | [1]; at 33.0 µM 4% | [1]; [18] 4% | [1]; at 50.0 µM 11% | [1]; at 100.0 µM 8% | [2]; at 1.2 µM 1% | [2]; at 3.7 µM 3% | [2]; at 11.0 µM 8% | [2]; at 33.0 µM 10% | [2]; at 100.0 µM 11% | [3]; [17] -13% | [3]; at 50.0 µM 43.6% | [4]; at 1.2 µM -1% | [4]; at 3.7 µM 0% | [4]; at 11.0 µM -1% | [4]; at 33.0 µM 5% | [4]; at 100.0 µM 7% | [5]; [17] -8% | [5]; [18] 15% | [5]; at 50.0 µM 36.1% | [6]; at 1.2 µM -1% | [6]; at 3.7 µM -3% | [6]; [17] -11% | [6]; at 11.0 µM 0% | [6]; at 33.0 µM 10% | [6]; [18] 20% | [6]; at 50.0 µM -6.35% | [6]; at 100.0 µM 19% | [7]; at 1.2 µM 2% | [7]; at 3.7 µM 0% | [7]; at 11.0 µM -1% | [7]; at 33.0 µM 48% | [8]; at 1.2 µM 0% | [8]; at 3.7 µM -2% | [8]; at 11.0 µM -1% | [8]; at 33.0 µM 9% | [8]; at 100.0 µM 67% | [9]; at 1.2 µM -2% | [9]; at 3.7 µM -3% | [9]; at 11.0 µM -1% | [9]; at 33.0 µM 35% | [10]; [17] -10% | [10]; [18] 10% | [10]; at 50.0 µM 9% | [11]; at 1.2 µM 0% | [11]; at 3.7 µM 0% | [11]; at 11.0 µM -1% | [11]; at 33.0 µM 4% | [11]; at 100.0 µM 9%
active: [3]; [18] 96% | [7]; at 100.0 µM 79% | [9]; at 100.0 µM 82%

CC(C)Cc1ncc(CCCN=C(N)N)[nH]c1=O
inactive: [12]; at 1.2 µM -7% | [12]; at 3.7 µM -10% | [12]; at 11.0 µM -5% | [12]; at 33.0 µM -1% | [12]; at 100.0 µM -5% | [13]; at 1.2 µM 0% | [13]; at 3.7 µM 1% | [13]; at 11.0 µM 4% | [13]; at 33.0 µM 3% | [13]; at 100.0 µM 6% | [14]; at 1.2 µM -2% | [14]; at 3.7 µM -13% | [14]; at 11.0 µM 0% | [14]; at 33.0 µM 9% | [14]; at 100.0 µM 9% | [15]; at 1.2 µM -2% | [15]; at 3.7 µM -5% | [15]; at 11.0 µM -3% | [15]; at 33.0 µM -6% | [15]; at 100.0 µM -6% | [16]; at 1.2 µM -14% | [16]; at 3.7 µM -19% | [16]; [17] -5% | [16]; at 11.0 µM -21% | [16]; at 33.0 µM -20% | [16]; [18] 4% | [16]; at 100.0 µM 2% | [1]; at 1.2 µM -4% | [1]; at 3.7 µM -2% | [1]; [17] 3% | [1]; at 11.0 µM -3% | [1]; at 33.0 µM -5% | [1]; [18] 49% | [1]; at 100.0 µM -3% | [2]; at 1.2 µM 0% | [2]; at 3.7 µM 1% | [2]; at 11.0 µM 15% | [2]; at 33.0 µM 11% | [2]; at 100.0 µM -2% | [3]; [17] 1% | [3]; [18] 38% | [4]; at 1.2 µM -4% | [4]; at 3.7 µM -5% | [4]; at 11.0 µM -13% | [4]; at 33.0 µM -11% | [4]; at 100.0 µM -7% | [5]; [17] -7% | [5]; [18] 38% | [6]; at 1.2 µM -9% | [6]; at 3.7 µM -6% | [6]; [17] -6% | [6]; at 11.0 µM -10% | [6]; at 33.0 µM -14% | [6]; at 100.0 µM -14% | [7]; at 1.2 µM 6% | [7]; at 3.7 µM 12% | [7]; at 11.0 µM 15% | [7]; at 33.0 µM 17% | [7]; at 100.0 µM 14% | [8]; at 1.2 µM -11% | [8]; at 3.7 µM -6% | [8]; at 11.0 µM -6% | [8]; at 33.0 µM -4% | [8]; at 100.0 µM -1% | [9]; at 1.2 µM -13% | [9]; at 3.7 µM -12% | [9]; at 11.0 µM -6% | [9]; at 33.0 µM -3% | [9]; at 100.0 µM -8% | [10]; [17] 2% | [10]; [18] 55% | [10]; at 50.0 µM 33.4% | [11]; at 1.2 µM -7% | [11]; at 3.7 µM -2% | [11]; at 11.0 µM -5% | [11]; at 33.0 µM -8% | [11]; at 100.0 µM -6%
active: [16]; at 50.0 µM 82.8% | [1]; at 50.0 µM 77.8% | [3]; at 50.0 µM 84.2% | [5]; at 50.0 µM 74.5% | [6]; [18] 91% | [6]; at 50.0 µM 81.8%

O=C1C=C(Br)C(=O)c2ccccc21
inactive: [12]; at 1.2 µM 6% | [12]; at 3.7 µM 19% | [13]; at 1.2 µM 10% | [13]; at 3.7 µM 23% | [14]; at 1.2 µM 19% | [14]; at 3.7 µM 39% | [15]; at 1.2 µM 11% | [15]; at 3.7 µM 18% | [16]; at 1.2 µM 9% | [16]; at 3.7 µM 46% | [16]; [17] 27% | [1]; at 1.2 µM 17% | [1]; at 3.7 µM 37% | [1]; [17] 39% | [2]; at 1.2 µM 10% | [2]; at 3.7 µM 24% | [3]; [17] 57% | [4]; at 1.2 µM 5% | [4]; at 3.7 µM 9% | [4]; at 11.0 µM 47% | [5]; [17] 5% | [6]; at 1.2 µM 22% | [6]; at 3.7 µM 44% | [7]; at 1.2 µM 13% | [7]; at 3.7 µM 28% | [8]; at 1.2 µM 8% | [8]; at 3.7 µM 11% | [9]; at 1.2 µM 8% | [9]; at 3.7 µM 19% | [10]; [17] 53% | [11]; at 1.2 µM 5% | [11]; at 3.7 µM 11%
active: [12]; at 11.0 µM 94% | [12]; at 33.0 µM 99% | [12]; at 100.0 µM 99% | [13]; at 11.0 µM 73% | [13]; at 33.0 µM 99% | [13]; at 100.0 µM 99% | [14]; at 11.0 µM 95% | [14]; at 33.0 µM 99% | [14]; at 100.0 µM 98% | [15]; at 11.0 µM 96% | [15]; at 33.0 µM 99% | [15]; at 100.0 µM 99% | [16]; at 11.0 µM 98% | [16]; at 33.0 µM 99% | [16]; [18] 99% | [16]; at 50.0 µM 99.2% | [16]; at 100.0 µM 99% | [1]; at 11.0 µM 97% | [1]; at 33.0 µM 99% | [1]; [18] 99% | [1]; at 50.0 µM 99.2% | [1]; at 100.0 µM 99% | [2]; at 11.0 µM 98% | [2]; at 33.0 µM 99% | [2]; at 100.0 µM 99% | [3]; [18] 99% | [3]; at 50.0 µM 99.2% | [4]; at 33.0 µM 99% | [4]; at 100.0 µM 99% | [5]; [18] 99% | [5]; at 50.0 µM 99.1% | [6]; [17] 86% | [6]; at 11.0 µM 99% | [6]; at 33.0 µM 99% | [6]; [18] 99% | [6]; at 50.0 µM 99% | [6]; at 100.0 µM 99% | [7]; at 11.0 µM 90% | [7]; at 33.0 µM 99% | [7]; at 100.0 µM 99% | [8]; at 11.0 µM 98% | [8]; at 33.0 µM 99% | [8]; at 100.0 µM 99% | [9]; at 11.0 µM 93% | [9]; at 33.0 µM 99% | [9]; at 100.0 µM 99% | [10]; [18] 99% | [10]; at 50.0 µM 99.1% | [11]; at 11.0 µM 82% | [11]; at 33.0 µM 99% | [11]; at 100.0 µM 98%
